Assays:
Conditions in all cases: concentration: 1 μM, replicates: in singlicate; n = 1
MEK5 = tested on: T1, MEK5
T1 construct: gene MAP2K5

MEK6 = tested on: T2, MEK6
T2 construct: gene MAP2K6

MELK = tested on: MELK
MERTK = tested on: MERTK
MET = tested on: MET
MINK = tested on: T3, MINK
T3 construct: gene MINK1

MKK7 = tested on: MKK7
MKNK1 = tested on: MKNK1
MKNK2 = tested on: MKNK2
MLCK = tested on: T4, MLCK
T4 construct: gene MYLK3
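Note: KINOMEscan kinase panel screen.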

Row | SMILES | %Inh (MEK5) | %Inh (MEK6) | %Inh (MELK) | %Inh (MERTK) | %Inh (MET) | %Inh (MINK) | %Inh (MKK7) | %Inh (MKNK1) | %Inh (MKNK2) | %Inh (MLCK)
1 | COc1cccc(C2=C(Nc3ccc(Cl)c(C(=O)O)c3)C(=O)NC2=O)c1 [SB-390769] | 18% | 0% | 7% | 0% | 8% | 100% | 18% | 4% | 5% | 100%
2 | COc1cc(Nc2nccc(N3CCC(NC(=O)Nc4cccc(C(C)=O)c4)C3)n2)cc(OC)c1OC (centres unmarked) [GSK1379753] | 99.6% | 0% | 0% | 23% | 12% | 0% | 0% | 9% | 62% | 0%
3 | C[C@@H](Oc1cc(-n2cnc3cc(-c4ccnc(NCCS(C)(=O)=O)c4)ccc32)sc1C(N)=O)c1ccccc1Cl [GSK907232] | 56% | 0% | 0% | 90.9% | 36% | 1% | 0% | 0% | 7% | 0%
4 | Nc1n[nH]c2cnc(-c3ccccc3)cc12 [SB-642124] | 52% | 0% | 28% | 43% | 0% | 53% | 0% | 13% | 8% | 1%
5 | O=C(Nc1n[nH]c2cc(-c3ccoc3)ccc12)C1CC1 [SB-738481] | 45% | 0% | 0% | 0% | 0% | 44% | 0% | 0% | 15% | 34%
6 | CCS(=O)(=O)c1ccc(OC)c(Nc2nccc(-c3c(-c4cccc(NC(=O)c5c(F)cccc5F)c4)nn4ncccc34)n2)c1 [GSK326180] | 99.6% | 0% | 0% | 9% | 2% | 0% | 14% | 3% | 12% | 0%
7 | COc1ccc(Nc2nccc(N3CCC(NC(=O)Nc4cccc(OC)c4)C3)n2)cc1 (centres unmarked) [GSK1379742] | 46% | 0% | 7% | 19% | 0% | 0% | 0% | 3% | 0% | 0%
8 | Cl.Cl.NCC(NC(=O)c1cc(-c2ccccc2)c(-c2ccnc3[nH]ccc23)s1)c1ccccc1 (centres unmarked) [GSK1321561] | 19% | 6% | 37% | 44% | 3% | 90.7% | 17% | 20% | 19% | 40%
9 | CN(C)S(=O)(=O)c1cc(-c2ccc3nccc(-c4cccc(S(N)(=O)=O)c4)c3c2)cnc1N [GSK1669921] | 56% | 0% | 0% | 33% | 0% | 19% | 0% | 0% | 4% | 0%
10 | COc1ccc(Nc2nccc(NCCNC(=O)c3cc4ccccc4s3)n2)cc1 [GSK1379896] | 33% | 0% | 0% | 24% | 0% | 2% | 0% | 0% | 0% | 0%
11 | c1ccc(-c2cnc3nccnn23)cc1 [AH20685] | 0% | 0% | 0% | 0% | 0% | 0% | 0% | 2% | 11% | 9%
12 | COC(=O)Nc1nc2ccc(Oc3ccc(NC(=O)Nc4cc(C(F)(F)F)ccc4F)cc3)cc2n1C.Cl [GW692089] | 15% | 0% | 0% | 94.2% | 62% | 20% | 0% | 75% | 90.2% | 34%
13 | Nc1ncc(-c2cccnc2)c2scc(-c3ccc4c(c3)CCN4C(=O)Cc3ccccc3)c12 [GSK683281] | 99.7% | 0% | 100% | 69% | 33% | 41% | 30% | 5% | 15% | 14%
14 | COCCOCCOc1cc2ncc3c4ccc(C#N)cc4[nH]c3c2cc1OC | 100% | 0% | 54% | 0% | 10% | 90.9% | 0% | 95.4% | 99.7% | 95.8%
15 | Oc1cc(Nc2ccnc3cc(I)ccc23)ccc1F [GW552771] | 96.5% | 0% | 0% | 34% | 0% | 55% | 0% | 0% | 14% | 0%
16 | O=C(Nc1cccc(Oc2ccc3nc(NC(=O)C4CC4)cn3n2)c1)c1ccccc1C(F)(F)F | 99.8% | 14% | 15% | 26% | 7% | 2% | 0% | 0% | 0% | 0%

Row | SMILES | %Inh (MEK5) | %Inh (MEK6) | %Inh (MELK) | %Inh (MERTK) | %Inh (MET) | %Inh (MINK) | %Inh (MKK7) | %Inh (MKNK1) | %Inh (MKNK2) | %Inh (MLCK)
17 | COc1cccc(-c2ccc3c(NC(=O)C4CC4)n[nH]c3n2)c1 [SB-710903] | 61% | 0% | 0% | 38% | 28% | 76% | 0% | 32% | 21% | 47%
18 | CSc1cccc2c(-c3ccncn3)c(-c3ccc(F)cc3)nn12 [GW514786] | 15% | 0% | 20% | 39% | 23% | 5% | 0% | 14% | 1% | 0%
19 | COC(=O)Nc1nc2cc(Oc3ccc(NC(=O)Nc4cc(C(F)(F)F)ccc4F)cn3)ccc2[nH]1.Cl.Cl [GW681170] | 51% | 0% | 6% | 95.7% | 73% | 18% | 0% | 36% | 88% | 0%
20 | COc1cccc(C(=O)Nc2cccc(Oc3ccc4nc(NC(=O)C5CC5)cn4n3)c2)c1 | 98.2% | 0% | 35% | 57% | 20% | 63% | 0% | 4% | 0% | 0%
21 | O=C(Nc1ccccc1F)NC1CCN(c2ccnc(Nc3ccc(F)cc3)n2)CC1 [GSK1379800] | 13% | 0% | 15% | 0% | 0% | 0% | 17% | 0% | 0% | 0%
22 | Cl.Cl.NCC(C(=O)Nc1cc(Br)c(-c2ccnc3[nH]ccc23)s1)c1ccccc1 (centres unmarked) [GSK1269851] | 20% | 0% | 45% | 19% | 0% | 8% | 0% | 13% | 99.1% | 98.7%
23 | Cc1ccc(C(=O)Nc2ccc(Nc3ccnc4cc(-c5nccs5)ccc34)cc2O)cc1.Cl [GW494702] | 99.9% | 0% | 1% | 24% | 0% | 47% | 0% | 22% | 8% | 12%
24 | COc1cc2c(cc1OCCN1CCNCC1)ncc1c3ccc(C#N)cc3[nH]c21 | 99.6% | 0% | 35% | 0% | 5% | 86% | 12% | 100% | 99% | 97.5%
25 | COc1ccc(-c2coc3ccc(-c4nnc(SCc5ccc(OC)c(C(F)(F)F)c5)o4)cc23)cc1 | 4% | 0% | 20% | 11% | 13% | 26% | 14% | 0% | 1% | 0%
26 | CN(C)Cc1ccc(-c2ccc3c(Nc4ccc(Oc5ccccn5)cc4)ccnc3c2)o1 [GW567148] | 100% | 0% | 0% | 38% | 12% | 36% | 0% | 0% | 38% | 0%
27 | c1ccc(-c2n[nH]cc2Nc2ccnc3ccccc23)nc1 [GW694077] | 31% | 8% | 21% | 0% | 100% | 61% | 0% | 13% | 85% | 2%
28 | Cl.Cl.NCC(NCc1ccc(-c2ccnc3[nH]ccc23)s1)c1ccccc1 (centres unmarked) [GSK1321565] | 43% | 4% | 64% | 74% | 0% | 51% | 0% | 2% | 65% | 6%
29 | O=C(Nc1n[nH]c2nc(-c3ccc(O)cc3)ccc12)C1CC1 [SB-710363] | 81% | 0% | 46% | 8% | 0% | 72% | 0% | 43% | 54% | 57%
30 | Nc1ncc(-c2ccc3nccc(-c4ccncc4)c3c2)cc1S(=O)(=O)N1CCOCC1 [GSK1627798] | 15% | 0% | 0% | 12% | 0% | 10% | 5% | 0% | 3% | 0%
31 | Cn1cc(-c2ccc3c(c2)CCN3C(=O)Cc2cccc(F)c2)c2c(N)ncnc21 [GSK2603358] | 99.9% | 0% | 9% | 49% | 61% | 0% | 32% | 2% | 21% | 16%
32 | Cc1occc1-c1ncc(OC[C@@H](N)Cc2c[nH]c3ccccc23)cc1-c1ccc2[nH]nc(C)c2c1.O=C(O)C(F)(F)F [GSK682037] | 76% | 13% | 50% | 66% | 45% | 97.2% | 17% | 0% | 0% | 39%
